Laboratory results reported in PubChem BioAssay (NCI).
The panel holds about 79,000 compounds, 15% with a hit somewhere; the sample as a whole holds those more often. The source made the active and inactive calls. Cut-off read from the data, not from the text of the source: active = growth inhibition above about 70%; inactive = the rest.

Columns and labels:
[1] = NCI Yeast Anticancer Drug Screen. Data for the rad52 strain (AID 147);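 note: 0% = growth of vehicle-treated control cultures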; settings: S. cerevisiae rad52 mutant growth inhibition, stronger effect = higher value
Summary of the method: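 Genetically altered yeast (DNA damage repair defect) treated with compound; inhibition calculated relative to vehicle.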

[2] = NCI Yeast Anticancer Drug Screen. Data for the wt1 strain (AID 149);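 note: 0% = growth of vehicle-treated wt1 cultures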; settings: S. cerevisiae wt1 strain (SPY 50644) growth inhibition, stronger effect = higher value
Summary of the method: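 Using yeast strain wt1, compound-induced growth inhibition was determined against vehicle-treated cultures.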

[3] = NCI Yeast Anticancer Drug Screen. Data for the rad50EPP+ strain (AID 151);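 note: 0% = growth of vehicle-treated control cultures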; settings: S. cerevisiae rad50 mutant strain, stronger effect = higher value
Summary of the method: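 Strain rad50EPP+; compound exposure; % growth inhibition vs vehicle.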

[4] = NCI Yeast Anticancer Drug Screen. Data for the mgt1 strain (AID 153); settings: S. cerevisiae mgt1 mutant growth inhibition, stronger effect = higher value
Summary of the method: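 Read-out: yeast growth inhibition vs vehicle control. Strain mgt1, drawn from a panel altered in DNA damage repair or cell cycle control.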

[5] = NCI Yeast Anticancer Drug Screen. Data for the rad50 strain (AID 155);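 note: 0% = growth of vehicle-only cultures of the same strain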; settings: S. cerevisiae rad50 strain growth inhibition, stronger effect = higher value
Summary of the method: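 Relative growth inhibition (compound vs vehicle) was measured in yeast with a defined repair-gene alteration.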

[6] = NCI Yeast Anticancer Drug Screen. Data for the mec2-1 strain (AID 157); settings: S. cerevisiae mec2-1 strain, stronger effect = higher value
Summary of the method: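 Cells of the genetically defined mec2-1 yeast strain are incubated with test compound. Inhibition of growth is calculated against vehicle-treated controls.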

[7] = NCI Yeast Anticancer Drug Screen. Data for the rad14 strain (AID 159);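 note: 0% = growth of vehicle-treated control cultures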; settings: S. cerevisiae rad14 strain growth inhibition, stronger effect = higher value
Summary of the method: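 Screen for anticancer potential: a yeast strain altered in DNA damage repair is grown with compound, and reduced growth is quantified against vehicle controls.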

[8] = NCI Yeast Anticancer Drug Screen. Data for the sgs1 mgt1 strain (AID 161);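 note: 0% = growth of cultures given vehicle only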; settings: S. cerevisiae sgs1 mgt1 strain, stronger effect = higher value
Summary of the method: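 Mutant yeast exposed to compound; growth scored against vehicle-only wells.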

[9] = NCI Yeast Anticancer Drug Screen. Data for the CLN2oe strain (AID 163);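 note: 0% = growth of vehicle-only control cultures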; settings: S. cerevisiae CLN2oe strain, stronger effect = higher value
Summary of the method: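 Strain altered in cell-cycle control, incubated with compound; growth compared to solvent-treated controls.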

[10] = NCI Yeast Anticancer Drug Screen. Data for the cln2 rad14 strain (AID 165);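 note: 0% = growth equal to vehicle treated cultures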; settings: S. cerevisiae cln2 rad14 strain, stronger effect = higher value
Summary of the method: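 The screen exposed genetically defined yeast (cln2 rad14) to test compounds and scored growth inhibition relative to vehicle-treated controls.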

[11] = NCI Yeast Anticancer Drug Screen. Data for the bub3 strain (AID 167); settings: S. cerevisiae bub3 mutant strain, stronger effect = higher value
Summary of the method: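 Screening used yeast with an engineered genetic alteration affecting cell cycle control. Compound-exposed cultures were compared with vehicle cultures, and reduced growth was taken as inhibition.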

[12] = NCI Yeast Anticancer Drug Screen. Data for the wt2 strain (AID 169);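 note: 0% = growth of vehicle-treated yeast cultures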; settings: S. cerevisiae wt2 strain growth inhibition, stronger effect = higher value
Summary of the method: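 Steps: yeast strain treated with compound; growth recorded; inhibition calculated relative to cultures given vehicle alone.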

[13] = NCI Yeast Anticancer Drug Screen. Data for the mlh1 strain (AID 171);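 note: 0% = growth of vehicle-treated control cultures of the same strain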; settings: S. cerevisiae mlh1 strain growth inhibition, stronger effect = higher value
Summary of the method: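 Yeast screen: mutant strain plus compound, growth scored against vehicle control wells.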

[14] = NCI Yeast Anticancer Drug Screen. Data for the sgs1 strain (AID 173);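 note: 0% = growth of vehicle-only control cultures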; settings: S. cerevisiae sgs1 mutant, stronger effect = higher value
Summary of the method: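 Inhibition of yeast growth served as the measure. The mutant strain was treated with each compound, and growth was normalised to cultures receiving vehicle alone.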

[15] = NCI Yeast Anticancer Drug Screen. Data for the mlh1 rad18 strain (AID 175); settings: S. cerevisiae mlh1 rad18 strain growth inhibition, stronger effect = higher value
Summary of the method: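 Compound-treated yeast growth, normalised to vehicle controls. Strain bears defined DNA repair mutations.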

[16] = NCI Yeast Anticancer Drug Screen. Data for the rad18 strain (AID 177); settings: S. cerevisiae rad18 mutant growth inhibition, stronger effect = higher value
Summary of the method: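 Inhibition values reflect reduced yeast growth compared with vehicle-treated controls, using a strain engineered with a DNA damage repair defect.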

[17] = at 5.0 µM (retest, dose inferred, filed as 0.5)
[18] = at 50.0 µM (retest, dose inferred, filed as 5.0)

Measured: growth inhibition

CN1CCN(C(=O)c2cccc3cccc(C(=O)O)c23)CC1
inactive: [1]; at 1.2 µM 11% | [1]; at 3.7 µM 10% | [1]; at 11.0 µM 7% | [1]; at 33.0 µM 38% | [2]; at 1.2 µM 6% | [2]; at 3.7 µM 9% | [2]; at 11.0 µM 11% | [2]; at 33.0 µM 12% | [2]; at 100.0 µM 33% | [3]; at 1.2 µM 15% | [3]; at 3.7 µM 12% | [3]; at 11.0 µM 10% | [3]; at 33.0 µM 36% | [4]; at 1.2 µM 4% | [4]; at 3.7 µM 12% | [4]; at 11.0 µM 11% | [4]; at 33.0 µM 23% | [5]; at 1.2 µM 9% | [5]; at 3.7 µM 9% | [5]; [17] -12% | [5]; at 11.0 µM 8% | [5]; at 33.0 µM 61% | [6]; at 1.2 µM 10% | [6]; at 3.7 µM 12% | [6]; [17] -19% | [6]; at 11.0 µM 13% | [6]; at 33.0 µM 23% | [6]; [18] 1% | [7]; at 1.2 µM 12% | [7]; at 3.7 µM 11% | [7]; at 11.0 µM 14% | [7]; at 33.0 µM 32% | [8]; [17] -14% | [9]; at 1.2 µM 13% | [9]; at 3.7 µM 15% | [9]; at 11.0 µM 14% | [9]; at 33.0 µM 32% | [10]; [17] -10% | [10]; [18] 6% | [10]; at 50.0 µM 38.6% | [11]; at 1.2 µM 12% | [11]; at 3.7 µM 15% | [11]; [17] 25% | [11]; at 11.0 µM 16% | [11]; at 33.0 µM 33% | [11]; at 50.0 µM 51.8% | [12]; at 1.2 µM -6% | [12]; at 3.7 µM -4% | [12]; at 11.0 µM -7% | [12]; at 33.0 µM -8% | [13]; at 1.2 µM 8% | [13]; at 3.7 µM 9% | [13]; at 11.0 µM 10% | [13]; at 33.0 µM 29% | [14]; at 1.2 µM -14% | [14]; at 3.7 µM -21% | [14]; at 11.0 µM -13% | [14]; at 33.0 µM 16% | [15]; [17] -30% | [15]; at 50.0 µM 9.9% | [16]; at 1.2 µM 11% | [16]; at 3.7 µM 11% | [16]; at 11.0 µM 13% | [16]; at 33.0 µM 33%
active: [1]; at 100.0 µM 97% | [3]; at 100.0 µM 72% | [4]; at 100.0 µM 99% | [5]; [18] 84% | [5]; at 50.0 µM 85% | [5]; at 100.0 µM 99% | [6]; at 50.0 µM 97.7% | [6]; at 100.0 µM 99% | [7]; at 100.0 µM 98% | [8]; [18] 88% | [8]; at 50.0 µM 77.6% | [9]; at 100.0 µM 97% | [11]; [18] 89% | [11]; at 100.0 µM 97% | [12]; at 100.0 µM 98% | [13]; at 100.0 µM 100% | [14]; at 100.0 µM 100% | [15]; [18] 99% | [16]; at 100.0 µM 99%

COc1ccc2nc3cccc([N+](=O)[O-])c3c(NCCNCCO)c2c1
inactive: [1]; at 1.2 µM 69% | [2]; at 1.2 µM -3% | [2]; at 3.7 µM 3% | [2]; at 11.0 µM 20% | [2]; at 33.0 µM 49% | [3]; at 1.2 µM 2% | [3]; at 3.7 µM 18% | [3]; at 11.0 µM 61% | [4]; at 1.2 µM -2% | [4]; at 3.7 µM 1% | [4]; at 11.0 µM 23% | [4]; at 33.0 µM 69% | [5]; at 1.2 µM 41% | [5]; [17] 36% | [6]; at 1.2 µM 17% | [6]; [17] 1% | [9]; at 1.2 µM -5% | [9]; at 3.7 µM -8% | [9]; at 11.0 µM -5% | [9]; at 33.0 µM 32% | [11]; at 1.2 µM -11% | [11]; at 3.7 µM -17% | [11]; [17] -31% | [11]; at 11.0 µM -11% | [11]; at 33.0 µM 36% | [11]; at 50.0 µM 67.7%
active: [1]; at 3.7 µM 90% | [1]; at 11.0 µM 95% | [1]; at 33.0 µM 96% | [1]; at 100.0 µM 96% | [2]; at 100.0 µM 70% | [3]; at 33.0 µM 92% | [3]; at 100.0 µM 96% | [4]; at 100.0 µM 75% | [5]; at 3.7 µM 81% | [5]; at 11.0 µM 93% | [5]; at 33.0 µM 94% | [5]; [18] 98% | [5]; at 50.0 µM 85% | [5]; at 100.0 µM 95% | [6]; at 3.7 µM 75% | [6]; at 11.0 µM 95% | [6]; at 33.0 µM 96% | [6]; [18] 96% | [6]; at 50.0 µM 89.3% | [6]; at 100.0 µM 97% | [7]; at 1.2 µM 90% | [7]; at 3.7 µM 97% | [7]; at 11.0 µM 99% | [7]; at 33.0 µM 99% | [7]; at 100.0 µM 98% | [8]; [17] 78% | [8]; [18] 94% | [8]; at 50.0 µM 78.2% | [9]; at 100.0 µM 90% | [10]; [17] 81% | [10]; [18] 98% | [10]; at 50.0 µM 86.8% | [11]; [18] 90% | [11]; at 100.0 µM 96%
